GDH-TPI counter = counter-screen for M. tuberculosis FBA inhibitors: GDH-TPI coupled enzymes; GDH-TPI coupled enzyme counterscreen, NADH absorbance; inhibition, % at 4.8 µM; 360,000 tested, 1.2% active; AID 588335;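 further: 0% = DMSO wells and 100% = wells lacking the enzyme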
Mtb FBA inh = inhibits M. tuberculosis FBA enzyme | 360,000 tested, 2.3% active | inhibition, % at 1 µM | purified M. tuberculosis FBA, fluorescence read-out | P9WQA3 | AID 588726; in the data active means inhibition above about 27%;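 further: 0% = vehicle and 100% = reference inhibitor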
Target sequence (P9WQA3 whole entry, looked up): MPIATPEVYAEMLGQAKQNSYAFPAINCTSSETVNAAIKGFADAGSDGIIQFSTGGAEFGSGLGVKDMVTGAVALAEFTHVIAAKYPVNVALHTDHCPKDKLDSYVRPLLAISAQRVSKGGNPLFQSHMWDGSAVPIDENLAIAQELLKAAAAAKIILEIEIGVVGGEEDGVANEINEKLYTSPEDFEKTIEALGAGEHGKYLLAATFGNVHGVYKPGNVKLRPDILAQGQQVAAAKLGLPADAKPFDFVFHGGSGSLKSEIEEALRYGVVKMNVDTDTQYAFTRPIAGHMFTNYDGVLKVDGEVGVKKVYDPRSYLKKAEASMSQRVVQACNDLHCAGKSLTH
BH1578 lux ind = induces V. cholerae light production without autoinducers | V. cholerae BH1578 lux reporter, luminescence, 6 h | activation, % at 18.7 µM | 350,000 tested, 0.16% active; in the data active means activation mostly above about 9.7%, no sharp cut-off
CCHF vOTU inh-1 = CCHFV vOTU protease inhibition | 370,000 tested, 0.55% active | AID 651958 | inhibition, % at 11.5 µM | Pep-AMC fluorescence; further: 0% = vehicle wells with enzyme and 100% = no enzyme wells
CCHF vOTU inh-2 = CCHFV vOTU protease inhibition, confirmation | 1,900 tested, 17% active | shares compounds with CCHF vOTU inh-1 | Recombinant CCHFV vOTU, Pep-AMC fluorescence | inhibition, % at 11.5 µM | AID 686976
* hit, by the source's call. Most compounds without a hit are left out; they make up all but 3.9% or so of the library. Unless noted, no stated cut-off is given here; in the data, active means inhibition above about 30%; inactive means the rest.

Screening O=C(/C=C/c1ccccc1)Nc1scc(-c2ccccc2)c1C(=O)O returned GDH-TPI counter 21.4, Mtb FBA inh -1.4, BH1578 lux ind -0.3 and CCHF vOTU inh-1 16.1.
For COc1ccc(OC)c(S(=O)(=O)Oc2ccc(N)c3ccccc23)c1 the results were GDH-TPI counter 20.0, Mtb FBA inh 0.6, BH1578 lux ind inactive, CCHF vOTU inh-1 29.8* and CCHF vOTU inh-2 -13.8.
CSC1=NC(C)(C)C=C(/C=C/c2ccc(Cl)cc2)N1 was read as GDH-TPI counter 11.0, Mtb FBA inh 1.8, BH1578 lux ind -0.2 and CCHF vOTU inh-1 -1.1.
For O=C1C=CC(=O)N1c1ccc(Nc2ccccc2)cc1 the results were GDH-TPI counter 14.0, Mtb FBA inh -3.3, BH1578 lux ind -5.7, CCHF vOTU inh-1 41.1* and CCHF vOTU inh-2 -15.6.
For COc1ccc(N)c2c1C(=O)c1ccccc1C2=O the results were GDH-TPI counter 12.3, Mtb FBA inh -2.1, BH1578 lux ind -0.2 and CCHF vOTU inh-1 -8.1.
For COc1ccccc1/C=C/C=N/NC(=O)c1cnccn1 the results were GDH-TPI counter 19.4, Mtb FBA inh 2.4, CCHF vOTU inh-1 30.2* and CCHF vOTU inh-2 -2.8.
`C=CCc1cccc(CNc2cnc3ccccc3c2)c1O` gave GDH-TPI counter 0.7, Mtb FBA inh 26.0, BH1578 lux ind -1.7 and CCHF vOTU inh-1 -38.7.
For CN=C1c2cc3cc(OC)ccc3n2CCN1Cc1ccccc1 the results were GDH-TPI counter 14.0, Mtb FBA inh 1.1, BH1578 lux ind inactive, CCHF vOTU inh-1 37.3* and CCHF vOTU inh-2 -9.3.
Cc1cc(C(=O)N/N=C/c2ccc([N+](=O)[O-])s2)c2ccccc2n1 was read as GDH-TPI counter 8.0, Mtb FBA inh -6.0, BH1578 lux ind -0.1, CCHF vOTU inh-1 30.5* and CCHF vOTU inh-2 -6.5.
`CN(Cc1ccccc1)C(=O)CC(=O)N(C)Cc1ccccc1` gave GDH-TPI counter -4.5, Mtb FBA inh -1.3, BH1578 lux ind -4.0 and CCHF vOTU inh-1 1.5.
CC1CCc2cc(F)cc3c(=O)c(C(=O)O)cn1c23 (stereo not given) was read as GDH-TPI counter 20.8, Mtb FBA inh 3.8, BH1578 lux ind inactive, CCHF vOTU inh-1 31.7* and CCHF vOTU inh-2 -9.0.
Screening O=C(Nc1ccc(C(=O)O)cc1)/C(=C/c1ccc2c(c1)OCO2)NC(=O)c1cccc(Br)c1 returned GDH-TPI counter 22.0, Mtb FBA inh -3.0, BH1578 lux ind -0.5 and CCHF vOTU inh-1 9.8.
For c1ccc(CCNCCOc2ccccc2)cc1 the results were GDH-TPI counter 3.2, Mtb FBA inh -1.3, BH1578 lux ind -0.3 and CCHF vOTU inh-1 -11.6.
Screening Cc1[nH]oc(=O)c1N=Nc1c(Cl)cccc1Cl returned GDH-TPI counter 18.6, Mtb FBA inh -1.4, BH1578 lux ind -0.3, CCHF vOTU inh-1 35.5* and CCHF vOTU inh-2 -3.7.
For CCCCOCCCNC(=O)C[C@H]1C[C@@]2(C(=O)OC)C(=C[C@H](C(C)(C)C)O[C@@H]2C)N(Cc2ccc(Cl)cc2Cl)C1=O the results were CCHF vOTU inh-1 38.7* and CCHF vOTU inh-2 7.2.
For CCCCCCC[C@@H](C/C=C/CCC(=O)N(C)C/C(=C/Cl)C/C(=C\C(=O)N1C[C@H](O)CC1=O)OC)OC the results were GDH-TPI counter 4.7, Mtb FBA inh -0.7, BH1578 lux ind inactive, CCHF vOTU inh-1 31.2* and CCHF vOTU inh-2 12.6.
COc1ccc(OC)c(N(CC(=O)Nc2cccc3ccccc23)S(C)(=O)=O)c1 was read as GDH-TPI counter 15.7, Mtb FBA inh 0.0, BH1578 lux ind -0.9 and CCHF vOTU inh-1 5.5.
For Cc1cc(NC(=O)COC(=O)c2cc(S(=O)(=O)N(C)c3ccccc3)ccc2Cl)no1 the results were GDH-TPI counter -1.0, Mtb FBA inh -8.1, BH1578 lux ind inactive and CCHF vOTU inh-1 0.0.
Screening O=C(c1ccc(COc2ccc(Cl)cc2)o1)N1CCN(Cc2ccc3c(c2)OCO3)CC1 returned GDH-TPI counter 4.8, Mtb FBA inh -2.5, BH1578 lux ind -6.9, CCHF vOTU inh-1 30.1* and CCHF vOTU inh-2 6.3.
`COC(=O)C1(C(=O)OC)C[C@H](/C=C/c2ccccc2)N(Cc2ccccc2OC)[C@@H]1c1ccc(F)cc1` gave CCHF vOTU inh-1 31.2* and CCHF vOTU inh-2 -6.0.
COc1cc(NCc2ccccc2O)c2ncccc2c1 was read as GDH-TPI counter -1.1, Mtb FBA inh -0.3, BH1578 lux ind inactive and CCHF vOTU inh-1 8.8.
For Cc1cccc(C(=O)N[C@@H](C)C(=O)N2CCN(c3ncccn3)CC2)c1 the results were GDH-TPI counter -11.6, Mtb FBA inh 5.1, BH1578 lux ind inactive, CCHF vOTU inh-1 34.1* and CCHF vOTU inh-2 -26.8.
C1CN(P2(N3CC3)=NP(N3CC3)(N3CC3)=NP(N3CC3)(N3CC3)=N2)CCO1 (stereo not given) was read as GDH-TPI counter -2.2, Mtb FBA inh 3.5, BH1578 lux ind inactive and CCHF vOTU inh-1 9.3.
`CC1(Cc2ccc(C(F)(F)F)o2)C(=O)Nc2cc(-c3ccc(F)cc3F)ccc21` (stereo not given) gave GDH-TPI counter -5.3, Mtb FBA inh -1.6, BH1578 lux ind -0.8, CCHF vOTU inh-1 39.1* and CCHF vOTU inh-2 -0.8.
For CCO/C=C1/C(=O)N(Cc2ccccc2)C(=O)c2ccccc21 the results were GDH-TPI counter -1.1, Mtb FBA inh 2.5, BH1578 lux ind -0.2, CCHF vOTU inh-1 95.1* and CCHF vOTU inh-2 108.1*.
COC1=CC(=Cc2c(N)n3nc(CC(=O)N4CCCCC4)sc3nc2=O)C=C(OC)C1=O was read as GDH-TPI counter 14.7, Mtb FBA inh -1.0, BH1578 lux ind inactive, CCHF vOTU inh-1 33.9* and CCHF vOTU inh-2 4.3.
CON(C)C(=O)c1ccccc1N(C)C(=O)OC(C)(C)C was read as GDH-TPI counter 4.0, Mtb FBA inh -0.7, BH1578 lux ind -5.0 and CCHF vOTU inh-1 0.5.
Screening O=C(CN(c1ccccc1F)S(=O)(=O)c1ccccc1)Nc1ccc2c(c1)OCCO2 returned GDH-TPI counter 0.7, Mtb FBA inh -4.0, BH1578 lux ind -0.9 and CCHF vOTU inh-1 0.0.
`CCOc1ccc(N(C(=O)c2snc(C(N)=O)c2N)C(C(=O)NC2CCCC2)C(C)C)cc1` (stereo not given) gave GDH-TPI counter 3.0, Mtb FBA inh 0.3, BH1578 lux ind 0.2 and CCHF vOTU inh-1 4.4.
Screening O=C(NNC1=Nc2ccccc2SC1)c1ccc(F)cc1 returned GDH-TPI counter 3.7, Mtb FBA inh 2.8, BH1578 lux ind inactive and CCHF vOTU inh-1 -11.1.
For O=C(CSc1ccc(Br)c2cccc(Cl)c12)Nc1ccc(S(=O)(=O)Nc2nccs2)cc1 the results were GDH-TPI counter 8.5, Mtb FBA inh -1.4, BH1578 lux ind -0.1, CCHF vOTU inh-1 35.7* and CCHF vOTU inh-2 12.7.
`COc1ccc(-c2c(NCCc3ccccc3)c(=O)c2=O)cc1` gave GDH-TPI counter 6.4, Mtb FBA inh 0.9, BH1578 lux ind -0.9 and CCHF vOTU inh-1 -1.5.
`O=C(N/N=C/c1cccc(F)c1)c1c(O)c2ccccc2[nH]c1=O` gave GDH-TPI counter 1.8, Mtb FBA inh -1.8, BH1578 lux ind -2.1 and CCHF vOTU inh-1 -15.0.
Screening CCOC(=O)c1cnc(Nc2ccccc2)nc1C(F)(F)F returned GDH-TPI counter 8.0, Mtb FBA inh -1.0, BH1578 lux ind -0.6, CCHF vOTU inh-1 34.5* and CCHF vOTU inh-2 -3.8.

Compound activity from PubChem.
